Reference: the supplement of paper PMC11732987, “Enantioselective OTUD7B fragment discovery through chemoproteomics screening and high-throughput optimisation” (Communications Chemistry, 2025)

How the values were obtained:
Assay in all cases: log2 ratio of Biotin-Ahx-Ub-VS probe labelling (fragment/DMSO); higher = less target engagement (more negative = stronger competition), active = hit call of the paper (q ≤ 0.05, log2 ratio ≤ -1)
Settings in all cases: compound concentration: 200 uM; treatment time: 3 h
[1] = target: T1, USP19 (UniProt O94966)
T1 sequence (whole entry): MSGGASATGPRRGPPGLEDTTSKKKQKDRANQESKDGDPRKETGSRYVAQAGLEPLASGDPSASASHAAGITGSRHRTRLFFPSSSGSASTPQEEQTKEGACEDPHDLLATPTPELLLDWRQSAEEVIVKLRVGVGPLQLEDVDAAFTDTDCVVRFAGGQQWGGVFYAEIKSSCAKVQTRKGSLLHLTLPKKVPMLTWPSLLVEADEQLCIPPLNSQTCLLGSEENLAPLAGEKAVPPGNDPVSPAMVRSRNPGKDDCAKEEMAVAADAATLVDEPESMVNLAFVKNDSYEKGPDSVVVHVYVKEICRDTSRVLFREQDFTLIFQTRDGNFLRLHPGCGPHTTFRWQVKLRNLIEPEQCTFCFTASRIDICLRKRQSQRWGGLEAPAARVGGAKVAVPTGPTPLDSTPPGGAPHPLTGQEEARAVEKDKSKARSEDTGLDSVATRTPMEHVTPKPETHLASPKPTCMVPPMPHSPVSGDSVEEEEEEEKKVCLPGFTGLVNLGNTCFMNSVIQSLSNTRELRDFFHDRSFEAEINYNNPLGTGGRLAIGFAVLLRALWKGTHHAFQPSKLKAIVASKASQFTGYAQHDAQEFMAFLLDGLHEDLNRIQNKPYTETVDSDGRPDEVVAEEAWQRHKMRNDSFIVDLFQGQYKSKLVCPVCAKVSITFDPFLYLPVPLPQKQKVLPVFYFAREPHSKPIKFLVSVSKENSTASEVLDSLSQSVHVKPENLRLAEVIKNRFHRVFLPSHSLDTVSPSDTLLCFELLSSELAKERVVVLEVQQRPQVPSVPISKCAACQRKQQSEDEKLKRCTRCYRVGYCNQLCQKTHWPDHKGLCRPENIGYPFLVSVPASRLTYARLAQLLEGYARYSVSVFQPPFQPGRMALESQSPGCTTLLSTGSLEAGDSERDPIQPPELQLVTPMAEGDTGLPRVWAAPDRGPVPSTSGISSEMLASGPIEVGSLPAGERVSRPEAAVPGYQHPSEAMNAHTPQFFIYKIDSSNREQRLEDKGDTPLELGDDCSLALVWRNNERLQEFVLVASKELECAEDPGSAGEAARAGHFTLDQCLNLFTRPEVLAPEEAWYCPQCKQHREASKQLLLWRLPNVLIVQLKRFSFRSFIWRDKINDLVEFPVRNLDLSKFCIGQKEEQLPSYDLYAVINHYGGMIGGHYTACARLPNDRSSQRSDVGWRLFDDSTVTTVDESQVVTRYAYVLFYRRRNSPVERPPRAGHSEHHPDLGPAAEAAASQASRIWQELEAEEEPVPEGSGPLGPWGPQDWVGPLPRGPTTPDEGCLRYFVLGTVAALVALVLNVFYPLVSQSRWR
Summary of the method: (§1)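 Labelled DUBs from HEK293T lysate were NeutrAvidin-enriched, digested with LysC and trypsin, and run by diaPASEF LC-MS/MS. Before that, each 495 µg sample in Tris/CHAPS/IGEPAL buffer with protease inhibitors was treated in triplicate with fragment at 200 µM or vehicle for 3 h, then with Biotin-Ahx-Ub-VS at 0.5 µM final for 1 h. Values are average log2 ratios of fragment over vehicle by unpaired t-test, based on global-median-normalised Spectronaut label-free quantities from proteins with ≥2 unique peptides.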

[2] = target: USP24 (UniProt Q9UPU5)
Summary of the method: as §1

[3] = target: T2, USP25 (UniProt Q9UHP3)
T2 sequence (whole entry): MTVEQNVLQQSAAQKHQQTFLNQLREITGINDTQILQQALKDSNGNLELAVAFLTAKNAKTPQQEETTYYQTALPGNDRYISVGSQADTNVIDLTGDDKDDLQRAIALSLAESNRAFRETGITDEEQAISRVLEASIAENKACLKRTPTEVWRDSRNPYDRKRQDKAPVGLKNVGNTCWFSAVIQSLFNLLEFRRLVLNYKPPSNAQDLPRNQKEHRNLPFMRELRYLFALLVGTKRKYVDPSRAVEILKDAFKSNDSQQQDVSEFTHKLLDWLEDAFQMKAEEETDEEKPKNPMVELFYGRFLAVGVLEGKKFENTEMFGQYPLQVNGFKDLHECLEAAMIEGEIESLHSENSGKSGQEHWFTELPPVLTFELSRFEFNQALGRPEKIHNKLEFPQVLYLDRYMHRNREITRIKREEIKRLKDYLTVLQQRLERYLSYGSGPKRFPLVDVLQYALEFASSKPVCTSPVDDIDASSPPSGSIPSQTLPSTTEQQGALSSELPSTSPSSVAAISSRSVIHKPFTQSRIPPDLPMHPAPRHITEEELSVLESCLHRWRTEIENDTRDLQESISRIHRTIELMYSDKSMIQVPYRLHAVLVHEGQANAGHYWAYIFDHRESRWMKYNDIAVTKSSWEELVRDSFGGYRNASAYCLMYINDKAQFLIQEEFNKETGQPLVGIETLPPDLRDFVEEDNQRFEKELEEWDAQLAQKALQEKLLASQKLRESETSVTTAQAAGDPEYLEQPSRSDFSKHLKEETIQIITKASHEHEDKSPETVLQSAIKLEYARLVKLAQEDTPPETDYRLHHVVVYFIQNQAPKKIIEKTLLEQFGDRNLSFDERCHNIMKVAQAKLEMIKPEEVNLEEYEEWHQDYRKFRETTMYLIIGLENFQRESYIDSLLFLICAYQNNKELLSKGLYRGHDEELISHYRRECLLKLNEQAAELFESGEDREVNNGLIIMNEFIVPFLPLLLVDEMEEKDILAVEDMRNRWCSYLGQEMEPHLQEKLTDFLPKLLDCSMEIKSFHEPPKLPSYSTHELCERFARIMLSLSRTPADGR
Summary of the method: as §1

[4] = target: T3, USP28 (UniProt Q96RU2)
T3 sequence (whole entry): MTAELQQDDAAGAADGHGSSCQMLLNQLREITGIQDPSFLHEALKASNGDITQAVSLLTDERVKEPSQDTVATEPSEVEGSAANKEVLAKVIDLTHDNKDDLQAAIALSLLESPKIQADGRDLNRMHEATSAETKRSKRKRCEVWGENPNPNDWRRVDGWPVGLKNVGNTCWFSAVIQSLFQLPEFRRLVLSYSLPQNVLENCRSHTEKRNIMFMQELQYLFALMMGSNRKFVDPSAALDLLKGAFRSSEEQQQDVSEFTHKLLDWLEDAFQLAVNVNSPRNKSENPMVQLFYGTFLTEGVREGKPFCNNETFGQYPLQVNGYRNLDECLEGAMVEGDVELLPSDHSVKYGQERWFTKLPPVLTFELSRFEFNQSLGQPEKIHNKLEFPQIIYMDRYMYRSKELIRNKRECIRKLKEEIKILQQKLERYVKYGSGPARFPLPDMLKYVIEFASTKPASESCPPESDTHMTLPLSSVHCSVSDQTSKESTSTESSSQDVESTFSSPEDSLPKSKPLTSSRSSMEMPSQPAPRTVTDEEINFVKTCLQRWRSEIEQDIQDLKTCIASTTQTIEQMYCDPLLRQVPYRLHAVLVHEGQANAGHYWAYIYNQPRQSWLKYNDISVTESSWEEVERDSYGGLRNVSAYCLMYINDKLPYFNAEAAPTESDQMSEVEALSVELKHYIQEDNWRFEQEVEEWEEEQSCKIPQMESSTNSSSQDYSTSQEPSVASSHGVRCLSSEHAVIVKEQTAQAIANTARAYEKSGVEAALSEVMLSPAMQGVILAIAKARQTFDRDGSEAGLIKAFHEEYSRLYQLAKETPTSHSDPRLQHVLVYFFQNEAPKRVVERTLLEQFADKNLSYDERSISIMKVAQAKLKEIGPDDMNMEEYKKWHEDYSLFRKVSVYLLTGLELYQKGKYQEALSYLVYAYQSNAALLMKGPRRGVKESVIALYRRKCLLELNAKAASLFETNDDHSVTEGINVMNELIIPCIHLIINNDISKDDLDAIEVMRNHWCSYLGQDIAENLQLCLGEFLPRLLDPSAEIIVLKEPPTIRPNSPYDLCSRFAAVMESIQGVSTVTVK
Summary of the method: as §1

Measured: log2 ratio of Biotin-Ahx-Ub-VS probe labelling

Chain of USP24 (Q9UPU5 whole entry): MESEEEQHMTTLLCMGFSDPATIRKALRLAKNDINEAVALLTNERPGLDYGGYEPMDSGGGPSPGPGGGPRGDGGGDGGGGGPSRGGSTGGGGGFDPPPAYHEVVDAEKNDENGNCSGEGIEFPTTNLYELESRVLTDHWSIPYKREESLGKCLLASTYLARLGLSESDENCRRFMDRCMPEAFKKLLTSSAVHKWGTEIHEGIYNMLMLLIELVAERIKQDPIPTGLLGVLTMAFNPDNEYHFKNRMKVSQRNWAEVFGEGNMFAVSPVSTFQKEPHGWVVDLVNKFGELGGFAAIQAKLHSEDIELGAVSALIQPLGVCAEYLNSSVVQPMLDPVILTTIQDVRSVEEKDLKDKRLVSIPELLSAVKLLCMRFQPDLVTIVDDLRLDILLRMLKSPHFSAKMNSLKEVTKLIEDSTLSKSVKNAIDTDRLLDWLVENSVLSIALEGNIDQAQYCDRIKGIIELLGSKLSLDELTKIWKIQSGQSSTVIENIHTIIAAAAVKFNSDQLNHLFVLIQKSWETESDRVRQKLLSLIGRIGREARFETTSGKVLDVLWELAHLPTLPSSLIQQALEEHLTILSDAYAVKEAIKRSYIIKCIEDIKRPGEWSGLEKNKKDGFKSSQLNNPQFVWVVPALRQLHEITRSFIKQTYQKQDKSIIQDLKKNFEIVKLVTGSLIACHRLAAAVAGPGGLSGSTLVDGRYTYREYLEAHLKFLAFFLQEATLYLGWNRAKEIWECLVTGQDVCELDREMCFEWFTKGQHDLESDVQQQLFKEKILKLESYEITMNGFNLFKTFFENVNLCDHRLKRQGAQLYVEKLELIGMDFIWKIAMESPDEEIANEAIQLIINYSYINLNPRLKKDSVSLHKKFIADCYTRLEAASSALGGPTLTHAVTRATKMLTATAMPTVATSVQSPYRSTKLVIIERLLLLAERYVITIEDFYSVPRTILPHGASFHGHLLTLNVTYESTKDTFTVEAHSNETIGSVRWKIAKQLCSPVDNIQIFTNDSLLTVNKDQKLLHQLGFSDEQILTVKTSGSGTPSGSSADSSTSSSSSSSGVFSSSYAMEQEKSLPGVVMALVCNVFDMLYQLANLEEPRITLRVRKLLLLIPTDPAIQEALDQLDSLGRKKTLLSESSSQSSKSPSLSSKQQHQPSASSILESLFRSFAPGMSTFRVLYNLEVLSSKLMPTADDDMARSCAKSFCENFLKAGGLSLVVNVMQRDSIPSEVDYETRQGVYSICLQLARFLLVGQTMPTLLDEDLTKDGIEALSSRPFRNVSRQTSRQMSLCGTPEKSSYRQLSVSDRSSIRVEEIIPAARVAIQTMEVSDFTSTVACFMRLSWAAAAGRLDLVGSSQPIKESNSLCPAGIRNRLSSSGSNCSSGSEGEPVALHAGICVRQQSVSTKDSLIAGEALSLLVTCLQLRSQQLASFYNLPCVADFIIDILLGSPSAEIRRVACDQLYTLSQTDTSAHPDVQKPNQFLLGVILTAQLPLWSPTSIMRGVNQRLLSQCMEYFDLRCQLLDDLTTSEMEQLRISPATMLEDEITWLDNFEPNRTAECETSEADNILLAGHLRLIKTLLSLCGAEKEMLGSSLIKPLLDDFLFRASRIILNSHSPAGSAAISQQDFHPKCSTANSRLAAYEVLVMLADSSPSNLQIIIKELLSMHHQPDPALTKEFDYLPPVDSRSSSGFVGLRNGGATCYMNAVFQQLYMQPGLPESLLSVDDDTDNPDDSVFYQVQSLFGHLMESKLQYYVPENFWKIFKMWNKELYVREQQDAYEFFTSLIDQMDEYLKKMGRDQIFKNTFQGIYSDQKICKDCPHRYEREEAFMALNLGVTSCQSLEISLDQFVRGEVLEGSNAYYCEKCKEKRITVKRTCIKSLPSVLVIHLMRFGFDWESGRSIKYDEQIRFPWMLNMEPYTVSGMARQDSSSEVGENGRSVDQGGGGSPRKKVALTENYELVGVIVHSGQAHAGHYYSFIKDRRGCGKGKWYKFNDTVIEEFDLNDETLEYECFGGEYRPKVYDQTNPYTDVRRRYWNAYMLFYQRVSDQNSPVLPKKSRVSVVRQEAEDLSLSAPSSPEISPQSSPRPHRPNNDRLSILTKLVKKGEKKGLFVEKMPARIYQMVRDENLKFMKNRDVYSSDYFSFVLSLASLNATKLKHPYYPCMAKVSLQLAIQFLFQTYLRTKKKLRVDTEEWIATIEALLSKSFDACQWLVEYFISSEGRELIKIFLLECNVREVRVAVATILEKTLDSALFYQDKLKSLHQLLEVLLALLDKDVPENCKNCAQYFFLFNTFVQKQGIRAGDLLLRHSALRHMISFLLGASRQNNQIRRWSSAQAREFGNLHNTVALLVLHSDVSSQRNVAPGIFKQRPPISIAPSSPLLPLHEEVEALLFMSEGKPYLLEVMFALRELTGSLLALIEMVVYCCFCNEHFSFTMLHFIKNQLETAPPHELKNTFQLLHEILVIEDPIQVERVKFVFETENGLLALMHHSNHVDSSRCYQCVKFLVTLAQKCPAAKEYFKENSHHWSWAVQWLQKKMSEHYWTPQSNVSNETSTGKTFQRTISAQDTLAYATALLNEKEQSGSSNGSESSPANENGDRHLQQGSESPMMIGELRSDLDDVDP

O=C(CCl)NCc1ccc(N2CCOCC2)nc1
inactive: [1] -0.163 | [2] -0.312 | [3] -0.432 | [4] -0.485
